Assay outcomes from PubChem BioAssay.
This excerpt belongs to a sample that is enriched for hits.
JMJD2E inh = inhibitors of human JMJD2E histone demethylase; 230,000 compounds, 1.6% hits; JMJD2E catalytic domain, FDH-coupled NADH fluorescence (FDH is formaldehyde dehydrogenase); AID 2147; Potency, µM (highest dose often 57.1 µM), actives largely listed as inhibitors; B2RXH2; active means well fitted inhibition curve with a large enough effect, not every such curve was filed as active; inconclusive means small, poorly fitted or top-dose-only effect, or another doubt; inactive means no such curve, though single readings can be large or run the other way; further: nearly all actives have a fitted effect of over 50% in size
Target sequence (B2RXH2 1-337 limits assumed): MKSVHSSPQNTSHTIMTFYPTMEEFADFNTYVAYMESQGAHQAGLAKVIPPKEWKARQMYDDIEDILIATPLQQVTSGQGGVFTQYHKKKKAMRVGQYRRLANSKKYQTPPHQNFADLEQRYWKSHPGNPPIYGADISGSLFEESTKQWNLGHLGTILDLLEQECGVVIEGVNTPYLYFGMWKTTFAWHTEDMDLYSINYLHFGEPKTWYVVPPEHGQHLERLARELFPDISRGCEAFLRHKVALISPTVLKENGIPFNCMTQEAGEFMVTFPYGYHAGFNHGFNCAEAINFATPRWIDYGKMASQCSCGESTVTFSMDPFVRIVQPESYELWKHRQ
L3MBTL1 inh-1 = inhibitors of human L3MBTL1; Q9Y468; AlphaScreen L3MBTL1–H3K9me1 peptide binding; Potency, µM (highest dose often 57.1 µM), hits mostly inhibitors; 230,000 compounds, 0.66% hits; AID 485360; further: nearly all actives have a fitted effect of over 60% in size
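L3MBTL1 (50 nM) pre-complexed 30 min with biotinylated H3(1-15)K9me1 peptide (75 nM), then compounds added for 30 min at room temperature; AlphaScreen streptavidin donor/nickel chelate acceptor beads (10 ug/mL final) read after 30 min dark incubation.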
APEX1 inh = APE1 (human) endonuclease inhibition; P27695; recombinant APE1, TAMRA/BHQ-2 abasic DNA cleavage fluorescence; Potency, µM (series often up to 65.8 µM), most hits filed as inhibitors; 350,000 compounds, 0.35% hits; AID 2517; further: nearly all actives have a fitted effect of over 55% in size
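APE1 at 0.75 nM final was preincubated with compound 15 min at room temperature, then 50 nM double-stranded THF abasic-site substrate (5'-TAMRA/3'-BHQ-2) was added. Fluorescence (ex 525/em 598 nm) was read kinetically; third-minus-first read gave activity.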
BLM helicase inh = inhibitors of human Bloom syndrome helicase BLM. 350,000 compounds, 0.2% hits. AID 2528. Potency, µM (titrated, usually from 56.1 µM), most hits filed as inhibitors. recombinant BLM DNA unwinding, fluorescence dequenching. P54132; further: nearly all actives have a fitted effect of over 35% in size
RECQ1 helicase = RECQ1 (human) helicase inhibition | P46063 | RECQ1 DNA unwinding, red fluorescence kinetic read | Potency, µM (highest dose often 57.3 µM), hits mostly inhibitors | 240,000 compounds, 0.54% hits | AID 2549; further: nearly all actives have a fitted effect of over 30% in size
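RECQ1T1 50 nM; forked duplex (20 bp + 30-nt ss tails) 200 nM, ATP 2 mM final; pH 8.0, 2 mM MgCl2, 2.5 ug/ml poly(dI-dC); 15 min compound preincubation; discontinuous kinetic read over 2 h at RT.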
L3MBTL1 inh-2 = blocks human L3MBTL1 methyl-lysine binding; AID 540279; shares compounds with L3MBTL1 inh-1; L3MBTL1 methyl-lysine binding inhibition, biochemical qHTS; Potency, µM, usual class: inhibitors; 500 compounds, 91% hits; further: nearly all actives have a fitted effect of over 70% in size
L3MBTL1 ctr = AlphaScreen signal inhibition, L3MBTL1 hit counter-screen; shares compounds with L3MBTL1 inh-1; AlphaScreen counterscreen, signal inhibition; Potency, µM (top dose mostly 57.1 µM), actives largely listed as inhibitors; 500 tested, under 10 active; AID 602224
Hits are given with their value; n = inactive; u = inconclusive; x = no result given; [ ] = remark or other dose. Unless noted, the call rests on the fitted dose curve; in most records, active means well fitted curve in the direction sought with a large enough effect; inconclusive means small, poorly fitted or top-dose-only effect, or another doubt; inactive means no such curve, though single readings can be large; an effect the other way counts as inactive or inconclusive.

SMILES	JMJD2E inh	L3MBTL1 inh-1	APEX1 inh	BLM helicase inh	RECQ1 helicase	L3MBTL1 inh-2	L3MBTL1 ctr
c1csc(-c2nn3c(-c4ccncc4)nnc3s2)c1	n	n	n	n	n	x	x
Cc1ccc(-c2csc3ncn(CC#N)c(=O)c23)cc1C	x	22.4µM	n	n	x	21.2	n
O=C(CCS(=O)(=O)c1ccc(Br)cc1)Nc1cc(F)ccc1F	n	28.2µM	u	n	n	26.7	n
O=S(=O)(Cc1ccccc1)N1CCN(Cc2ccc(Br)cc2)CC1	x	x	n	n	x	x	x
Cn1nc2c(c1C(=O)O)CCCC2	n	5.62µM	u	n	n	15	n
CN(C)C(CNC(=O)c1cc(-c2ccco2)nc2ccccc12)c1ccccc1 (centres undefined)	x	7.94µM	n	x	x	2.67	n
O=C(Nc1nc(-c2ccccn2)cs1)C1COc2ccccc2O1 (centres undefined)	n	11.2µM	n	n	n	11.9	n
N#CC1=C(N)Oc2c(ccc3cccnc23)C1c1ccccc1 (centres undefined)	u	n	n	n	n	x	x
CNC(=O)COC(=O)c1ccc(Cl)c(S(=O)(=O)N2CCCC2)c1	n	n	n	n	n	x	x
O=C(CC1Sc2ccccc2NC1=O)Nc1cccc(C(=O)O)c1 (centres undefined)	n	11.2µM	u	n	n	0.947	n
CCN(CC(=O)Nc1c(F)cccc1F)C(=O)/C=C/c1ccc2ccccc2n1	x	3.16µM	1.68µM	x	x	1.68	n
CC(C)(C)NC(=O)NC(=O)CSc1ncn[nH]1	n	x	n	n	n	x	x
CC(/C=C\c1cccnc1)=C/C(=O)O	n	28.2µM	n	n	n	26.7	n
Nc1ccc2nc(-c3ccccn3)[nH]c2c1	u	28.2µM	u	n	n	7.52	u
Cn1nc2c(c1C(=O)N1CCCC(C(=O)c3cc(F)ccc3F)C1)CCCC2 (centres undefined)	n	n	n	n	n	x	x
Cn1c2c(c(=O)n(C)c1=O)C(c1ccccc1Cl)CC(=O)N2 (centres undefined)	n	x	n	n	n	x	x
CSc1ccc(C2C(C#N)=C(N)N(c3ccccc3)C3=C2C(=O)CCC3)cc1 (centres undefined)	u	x	n	n	n	x	x
CC(C)CCC(CCN1CCCC1)c1ccc2c(c1)OCO2 (centres undefined)	u	28.2µM	n	n	n	21.2	n
O=C(O)c1ccc2c3n(nc2c1)-c1ccc(Cl)cc1CO3	x	5.01µM	n	n	x	21.2	n
CC(C)[C@H](NC(=O)c1ccccc1Cl)C(=O)Nc1nc(-c2ccccn2)cs1	u	35.5µM	n	n	n	23.8	n
O=C(Oc1c(CN2CCOCC2)cc(Cl)c2cccnc12)c1ccccc1F	31.6µM	14.1µM	n	n	n	26.7	n
COc1ccc(NS(=O)(=O)c2csc(C(=O)Nc3ccccc3)c2)cc1	n	u	n	n	n	x	x
Cc1ccc(C)c(/C(O)=C2/C(=O)C(=O)N(CCN3CCOCC3)C2c2ccco2)c1 (centres undefined)	u	25.1µM	n	n	n	10.6	n
O=S(=O)(Nc1cc(Sc2cccc3cccnc23)c(O)c2ccccc12)c1ccc(F)cc1	28.2µM	28.2µM	n	n	n	21.2	n
COC(=O)C1CCN(C(=O)c2cc(-c3ccco3)nc3ccccc23)CC1	x	0.794µM	u	x	x	5.32	n
N#Cc1ccsc1NC(=O)C1CCN(C(=O)c2ccc(F)cc2)CC1	x	n	n	x	x	x	x
CCCCCCNC(=O)c1cc(-c2ccco2)nc2ccccc12	u	14.1µM	n	n	n	7.52	n
O=C(O)C1(NS(=O)(=O)c2ccc(Cl)cc2)CCCCC1	n	x	n	n	n	x	x
CC(C)(COP(=O)(O)OP(=O)(O)OC[C@H]1O[C@@H](n2cnc3c(N)ncnc32)[C@H](O)[C@@H]1OP(=O)(O)O)C(O)C(=O)NCCC(=O)NCCS (some centres undefined)	x	x	x	n	x	x	x
CC(C)C(=O)NC(c1ccc(Cl)cc1Cl)c1ccc2cccnc2c1O (centres undefined)	x	n[2.29 µM]	n	n	x	x	x
